# Reference: ChEMBL document CHEMBL3988442, “University of Dundee, Small-Polar-MMV Screening Library” (2021)
# For some assays here: Potency and affinity values are given separately.
# Tests used:
# [1] = target: Protein translocase subunit SecA (Escherichia coli (strain K12)) (UniProt P10408); experiment: Assay to Identify E. coli SecA ATPase Inhibitors; type: functional; parameters: scale not given: direction of the effect not stated beside the values; conditions: 30 µM
# [2] = target: T1, Ubiquitin-activating enzyme e1, putative (Leishmania donovani (strain BPK282A1)) (UniProt E9BSI1); experiment: Leishmania donovani Ubiquitin Activating Enzyme (LdE1); type: functional; parameters: scale not given: direction of the effect not stated beside the values; conditions: 30 µM
# T1 sequence (whole entry): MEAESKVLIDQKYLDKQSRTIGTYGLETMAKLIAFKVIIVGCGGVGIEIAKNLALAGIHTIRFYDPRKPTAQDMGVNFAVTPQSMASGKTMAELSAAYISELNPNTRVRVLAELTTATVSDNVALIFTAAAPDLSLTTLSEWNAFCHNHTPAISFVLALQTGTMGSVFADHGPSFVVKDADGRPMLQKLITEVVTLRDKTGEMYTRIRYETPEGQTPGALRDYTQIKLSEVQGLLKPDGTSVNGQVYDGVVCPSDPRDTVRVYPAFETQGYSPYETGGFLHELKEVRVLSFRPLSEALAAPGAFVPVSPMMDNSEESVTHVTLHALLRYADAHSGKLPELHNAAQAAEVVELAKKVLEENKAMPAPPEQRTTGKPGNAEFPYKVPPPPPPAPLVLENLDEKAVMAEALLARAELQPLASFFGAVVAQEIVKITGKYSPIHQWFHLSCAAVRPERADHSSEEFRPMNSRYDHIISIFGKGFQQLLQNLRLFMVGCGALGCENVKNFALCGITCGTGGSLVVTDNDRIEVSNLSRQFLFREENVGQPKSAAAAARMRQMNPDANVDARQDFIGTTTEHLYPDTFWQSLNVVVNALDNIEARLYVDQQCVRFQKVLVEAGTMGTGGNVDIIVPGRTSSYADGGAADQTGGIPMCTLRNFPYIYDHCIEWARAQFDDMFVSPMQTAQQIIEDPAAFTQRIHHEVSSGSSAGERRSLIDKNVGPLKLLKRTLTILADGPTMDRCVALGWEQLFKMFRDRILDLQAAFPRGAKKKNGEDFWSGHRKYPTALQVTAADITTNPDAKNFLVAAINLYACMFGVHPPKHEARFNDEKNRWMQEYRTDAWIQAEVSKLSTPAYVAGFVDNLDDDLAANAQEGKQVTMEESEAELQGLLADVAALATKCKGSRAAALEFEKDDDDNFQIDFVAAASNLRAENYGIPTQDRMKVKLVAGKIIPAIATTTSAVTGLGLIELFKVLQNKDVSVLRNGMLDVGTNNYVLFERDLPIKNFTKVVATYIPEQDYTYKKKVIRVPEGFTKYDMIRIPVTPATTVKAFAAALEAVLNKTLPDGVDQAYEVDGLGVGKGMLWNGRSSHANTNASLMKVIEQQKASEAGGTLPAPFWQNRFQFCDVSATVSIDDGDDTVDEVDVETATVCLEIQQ
# [3] = target: AMP-activated protein kinase, AMPK (Homo sapiens) (UniProt P54646+O43741+P54619+Q9UGJ0+Q9Y478+Q13131+Q9UGI9); experiment: AMP-dependent Kinase enzyme assay. An in vitro enzyme assay that detects ADP turnover that is directly proportional to AMPK activity. This uses naive AMPK that is activated during the assay with MK-8722; type: functional; parameters: scale not given: direction of the effect not stated beside the values; conditions: 30 µM
# [4] = target: Sialic acid-binding Ig-like lectin 9 (Homo sapiens) (UniProt Q9Y336); experiment: Hs-Siglec9 ALPHAscreen SOP 20170721; parameters: scale not given: direction of the effect not stated beside the values; conditions: 10 µM
# Chain of Sialic acid-binding Ig-like lectin 9 (Homo sapiens) (Q9Y336 whole entry): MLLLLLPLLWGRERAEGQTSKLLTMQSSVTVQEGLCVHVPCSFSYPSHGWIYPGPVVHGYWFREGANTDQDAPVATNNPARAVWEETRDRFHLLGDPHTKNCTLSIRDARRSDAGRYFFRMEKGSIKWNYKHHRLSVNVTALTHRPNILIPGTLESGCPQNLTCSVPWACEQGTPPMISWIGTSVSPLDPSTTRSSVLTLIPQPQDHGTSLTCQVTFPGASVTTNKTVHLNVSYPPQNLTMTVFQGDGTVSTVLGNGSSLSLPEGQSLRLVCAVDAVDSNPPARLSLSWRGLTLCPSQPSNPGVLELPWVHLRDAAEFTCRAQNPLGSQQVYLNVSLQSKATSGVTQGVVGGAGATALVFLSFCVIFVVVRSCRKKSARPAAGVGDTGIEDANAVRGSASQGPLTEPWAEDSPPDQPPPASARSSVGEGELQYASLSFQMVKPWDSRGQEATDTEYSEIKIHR
# Trypanosoma cruzi = experiment: Trypanosoma cruzi phosphomannomutase and mannose-1-phosphate guanylyltransferase assay; type: functional; parameters: scale not given: direction of the effect not stated beside the values; conditions: 10 µM
# [5] = target: T2, Arginase-2, mitochondrial (Homo sapiens) (UniProt P78540); experiment: in vitro enzyme assay to detect the production of urea directly proportional to the activity of Arginase II; type: functional; parameters: scale not given: in the data most compounds retested in dose-response had high values
# T2 sequence (whole entry): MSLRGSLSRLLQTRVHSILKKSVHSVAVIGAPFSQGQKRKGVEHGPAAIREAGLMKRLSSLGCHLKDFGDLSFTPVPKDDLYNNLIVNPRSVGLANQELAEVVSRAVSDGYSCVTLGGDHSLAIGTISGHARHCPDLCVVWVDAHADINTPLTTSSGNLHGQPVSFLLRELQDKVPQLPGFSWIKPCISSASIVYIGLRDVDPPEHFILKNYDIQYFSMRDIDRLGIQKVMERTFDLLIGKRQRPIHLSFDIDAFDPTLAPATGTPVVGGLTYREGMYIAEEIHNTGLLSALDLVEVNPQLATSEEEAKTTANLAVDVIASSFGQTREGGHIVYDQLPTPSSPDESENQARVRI
# [6] = target: T3, Proteasome subunit beta (Trypanosoma cruzi) (UniProt O96673); experiment: Trypanosoma cruzi proteasome chymotrypsin-like activity (TcProtChymo) assay.; type: functional; parameters: scale not given: in the data most compounds retested in dose-response had high values; conditions: 9.37 µM
# T3 sequence (whole entry): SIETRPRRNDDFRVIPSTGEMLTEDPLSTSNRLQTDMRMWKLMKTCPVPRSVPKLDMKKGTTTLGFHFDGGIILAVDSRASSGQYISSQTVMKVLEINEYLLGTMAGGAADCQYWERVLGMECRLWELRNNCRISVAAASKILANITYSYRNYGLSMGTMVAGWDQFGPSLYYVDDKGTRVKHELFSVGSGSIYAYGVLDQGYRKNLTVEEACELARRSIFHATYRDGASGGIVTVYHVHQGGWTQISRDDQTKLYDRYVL
# Homo sapiens = organism: Homo sapiens; experiment: To identify inhibition of the IFN signalling (Jak-Stat) pathway via expression of an eGFP reporter gene under the control of an IFN-stimulated response element (ISRE) containing MxA promoter.; type: functional; parameters: scale not given: direction of the effect not stated beside the values; conditions: 30 µM
# [7] = target: T4, Tyrosyl-tRNA synthetase, putative (Trypanosoma cruzi (strain CL Brener)) (UniProt Q4DSP6); experiment: Trypanosoma cruzi tyrosyl tRNA synthetase (TcYRS) _High Tyrosine SOP; type: functional; parameters: scale not given: in the data most compounds retested in dose-response had high values; conditions: 30 µM
# T4 sequence (whole entry): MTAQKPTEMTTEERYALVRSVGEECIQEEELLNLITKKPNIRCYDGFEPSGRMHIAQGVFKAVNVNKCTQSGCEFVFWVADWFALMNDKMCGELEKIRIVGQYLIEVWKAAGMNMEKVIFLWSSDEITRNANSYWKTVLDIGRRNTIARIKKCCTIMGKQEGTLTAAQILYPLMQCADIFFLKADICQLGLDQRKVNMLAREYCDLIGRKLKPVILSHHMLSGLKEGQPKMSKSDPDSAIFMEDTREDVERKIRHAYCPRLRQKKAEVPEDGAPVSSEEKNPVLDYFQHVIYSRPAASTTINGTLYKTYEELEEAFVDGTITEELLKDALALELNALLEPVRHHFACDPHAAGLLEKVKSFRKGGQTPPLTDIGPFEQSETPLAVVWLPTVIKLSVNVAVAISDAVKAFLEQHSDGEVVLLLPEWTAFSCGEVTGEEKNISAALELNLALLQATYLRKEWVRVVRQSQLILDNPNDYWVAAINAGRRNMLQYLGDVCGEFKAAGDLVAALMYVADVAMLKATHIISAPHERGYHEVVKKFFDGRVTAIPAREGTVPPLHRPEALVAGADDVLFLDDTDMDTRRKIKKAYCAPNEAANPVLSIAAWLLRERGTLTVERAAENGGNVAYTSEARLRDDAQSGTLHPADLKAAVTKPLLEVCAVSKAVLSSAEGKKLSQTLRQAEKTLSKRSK
# [8] = target: T4, Tyrosyl-tRNA synthetase, putative (Trypanosoma cruzi (strain CL Brener)); experiment: Trypanosoma cruzi tyrosyl tRNA synthetase (TcYRS) SOP; type: functional; parameters: scale not given: direction of the effect not stated beside the values; conditions: 30 µM
# [9] = target: Chromo domain-containing protein 1 (Saccharomyces cerevisiae (strain ATCC 204508 / S288c) (Baker's yeast)) (UniProt P32657); experiment: ScCHD-1 Enzyme Inhibition Assay; type: functional; parameters: scale not given: in the data most compounds retested in dose-response had high values; conditions: 30 µM
# Chain of Chromo domain-containing protein 1 (Saccharomyces cerevisiae (strain ATCC 204508 / S288c) (Baker's yeast)) (P32657 whole entry, the tested form may be a part): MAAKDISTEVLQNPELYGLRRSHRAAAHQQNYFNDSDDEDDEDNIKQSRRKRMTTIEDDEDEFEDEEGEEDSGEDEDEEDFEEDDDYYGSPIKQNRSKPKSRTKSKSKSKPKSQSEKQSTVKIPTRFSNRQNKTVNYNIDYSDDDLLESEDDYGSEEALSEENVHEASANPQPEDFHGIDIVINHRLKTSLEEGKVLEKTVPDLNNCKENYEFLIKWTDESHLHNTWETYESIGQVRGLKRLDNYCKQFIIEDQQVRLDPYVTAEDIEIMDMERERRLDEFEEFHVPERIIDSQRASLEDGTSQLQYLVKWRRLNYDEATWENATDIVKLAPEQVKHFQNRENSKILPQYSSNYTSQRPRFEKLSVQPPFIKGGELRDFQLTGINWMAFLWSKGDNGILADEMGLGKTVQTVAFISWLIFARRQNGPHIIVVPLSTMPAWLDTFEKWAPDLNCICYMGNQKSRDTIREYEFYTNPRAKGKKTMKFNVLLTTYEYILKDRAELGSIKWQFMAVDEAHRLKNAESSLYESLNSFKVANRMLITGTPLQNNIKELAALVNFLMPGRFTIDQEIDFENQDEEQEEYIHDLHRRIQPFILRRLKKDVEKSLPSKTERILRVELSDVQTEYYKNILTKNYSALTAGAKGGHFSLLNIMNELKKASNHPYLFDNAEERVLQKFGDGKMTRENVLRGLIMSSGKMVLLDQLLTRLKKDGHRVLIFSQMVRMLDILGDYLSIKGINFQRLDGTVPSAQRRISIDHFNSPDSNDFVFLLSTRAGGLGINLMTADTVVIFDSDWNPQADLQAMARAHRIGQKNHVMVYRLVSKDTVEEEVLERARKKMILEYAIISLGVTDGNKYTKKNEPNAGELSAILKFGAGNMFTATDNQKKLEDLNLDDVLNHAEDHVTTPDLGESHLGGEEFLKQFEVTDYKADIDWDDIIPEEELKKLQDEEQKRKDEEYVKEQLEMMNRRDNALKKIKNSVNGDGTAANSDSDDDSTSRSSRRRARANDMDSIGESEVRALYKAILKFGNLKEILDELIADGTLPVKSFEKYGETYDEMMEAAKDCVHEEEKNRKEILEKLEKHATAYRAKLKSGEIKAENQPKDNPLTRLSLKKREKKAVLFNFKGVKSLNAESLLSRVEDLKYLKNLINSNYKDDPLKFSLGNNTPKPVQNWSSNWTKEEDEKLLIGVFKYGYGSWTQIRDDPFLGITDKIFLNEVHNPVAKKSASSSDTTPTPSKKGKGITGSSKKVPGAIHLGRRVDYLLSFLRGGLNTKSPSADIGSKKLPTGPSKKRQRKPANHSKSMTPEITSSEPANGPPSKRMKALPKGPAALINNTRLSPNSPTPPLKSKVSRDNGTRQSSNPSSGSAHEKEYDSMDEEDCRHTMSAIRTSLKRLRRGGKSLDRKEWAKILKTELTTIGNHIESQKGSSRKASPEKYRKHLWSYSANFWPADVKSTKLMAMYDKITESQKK
# [10] = target: T5, Methionyl-tRNA synthetase, putative (Leishmania donovani (strain BPK282A1)) (UniProt E9BF75); experiment: Leishmania donovani Methionine tRNA synthetase (LdMetRS):v7. Dose response assay; type: functional; parameters: conc 80 nM, time 150 minutes
# T5 sequence (whole entry): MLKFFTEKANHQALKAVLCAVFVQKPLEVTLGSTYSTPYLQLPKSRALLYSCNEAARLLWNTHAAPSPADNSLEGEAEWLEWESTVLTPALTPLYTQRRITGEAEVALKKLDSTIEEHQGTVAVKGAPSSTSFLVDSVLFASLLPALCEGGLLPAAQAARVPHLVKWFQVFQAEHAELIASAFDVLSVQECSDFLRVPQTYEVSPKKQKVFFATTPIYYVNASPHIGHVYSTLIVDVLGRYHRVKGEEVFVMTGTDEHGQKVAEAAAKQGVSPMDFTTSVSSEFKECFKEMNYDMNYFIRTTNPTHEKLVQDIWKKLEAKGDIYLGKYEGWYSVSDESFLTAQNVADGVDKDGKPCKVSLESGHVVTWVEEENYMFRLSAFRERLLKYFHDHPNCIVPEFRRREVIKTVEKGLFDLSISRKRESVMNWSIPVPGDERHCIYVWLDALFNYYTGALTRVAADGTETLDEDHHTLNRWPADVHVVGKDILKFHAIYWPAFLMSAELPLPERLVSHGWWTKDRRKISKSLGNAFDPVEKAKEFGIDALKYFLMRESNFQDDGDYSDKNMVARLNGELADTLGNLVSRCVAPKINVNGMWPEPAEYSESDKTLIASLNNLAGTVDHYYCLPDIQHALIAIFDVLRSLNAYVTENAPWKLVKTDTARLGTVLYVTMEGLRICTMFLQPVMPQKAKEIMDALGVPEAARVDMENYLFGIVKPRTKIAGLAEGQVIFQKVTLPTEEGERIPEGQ
# Chain of Protein translocase subunit SecA (Escherichia coli (strain K12)) (P10408 whole entry): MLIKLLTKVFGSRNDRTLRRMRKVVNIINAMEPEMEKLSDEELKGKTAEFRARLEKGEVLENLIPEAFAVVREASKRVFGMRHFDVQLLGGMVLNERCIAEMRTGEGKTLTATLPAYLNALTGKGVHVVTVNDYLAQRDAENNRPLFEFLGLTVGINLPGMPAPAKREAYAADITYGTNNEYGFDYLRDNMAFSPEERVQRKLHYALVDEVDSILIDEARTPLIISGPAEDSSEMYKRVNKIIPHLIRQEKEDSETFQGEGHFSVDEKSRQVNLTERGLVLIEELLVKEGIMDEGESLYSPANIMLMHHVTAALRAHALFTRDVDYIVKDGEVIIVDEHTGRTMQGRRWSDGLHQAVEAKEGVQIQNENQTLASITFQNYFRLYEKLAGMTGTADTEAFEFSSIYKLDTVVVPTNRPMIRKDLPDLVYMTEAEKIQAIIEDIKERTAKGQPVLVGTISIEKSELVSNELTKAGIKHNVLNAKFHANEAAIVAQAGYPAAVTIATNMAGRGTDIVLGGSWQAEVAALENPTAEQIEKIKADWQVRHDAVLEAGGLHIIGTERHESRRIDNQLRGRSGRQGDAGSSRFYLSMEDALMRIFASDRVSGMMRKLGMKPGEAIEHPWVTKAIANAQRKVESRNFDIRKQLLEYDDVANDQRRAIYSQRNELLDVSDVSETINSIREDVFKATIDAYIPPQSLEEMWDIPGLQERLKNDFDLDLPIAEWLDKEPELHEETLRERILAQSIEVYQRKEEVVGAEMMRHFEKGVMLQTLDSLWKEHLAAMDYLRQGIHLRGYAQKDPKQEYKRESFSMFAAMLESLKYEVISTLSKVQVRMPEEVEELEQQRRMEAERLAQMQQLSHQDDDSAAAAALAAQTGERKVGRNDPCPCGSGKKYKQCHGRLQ
Compound,Percent Effect [1],Percent Effect [2],Percent Effect [3],Percent Effect [4],Percent Effect (Trypanosoma cruzi),Percent Effect ([5]; 30 µM),Percent Effect ([5]; 33.3 µM),Percent Effect [6],Percent Effect (Homo sapiens),Percent Effect [7],Percent Effect [8],Percent Effect [9],PXC50 ([10]; MAX_EFFECT 33.25415677),PXC50 ([10]; MAX_EFFECT 41.72535211),PXC50 ([10]; MAX_EFFECT 8.551068884),PXC50 ([10]; MAX_EFFECT 14.26056338)
CN(Cc1ccccn1)C1CC2(CCN(Cc3cccnc3)CC2)C1,-7.24%,13.3%,5.22%,-6.34%,-10%,-2.7%,0.233%,9.6%,10.9%,4.25%,11.5%,-7.41%,,,,
Cc1nnc(NCC2(c3ccc(Cl)cc3Cl)CCOCC2)c(C#N)c1C,-4%,0%,-11.6%,42.2%,12.2%,,1.91%,8.97%,10.4%,5.82%,2.44%,-12.2%,< 4,< 4,,
Cc1cc(CNC(=O)N2CCN(c3ccccc3)CC2)no1,-3.75%,5.41%,2.37%,0.348%,0%,3.78%,4.17%,10.6%,-2.92%,9.9%,3.66%,-1.36%,,,,
Cn1cc(CN(Cc2ccccc2)CC(O)c2cccs2)cn1 (configuration not stated),-2.22%,2.7%,-1.93%,9.64%,7.14%,7.03%,-1.74%,7.81%,1.28%,-1.07%,-13.6%,-8.54%,,,,
c1ccc(COC2CCN(c3cncc(-n4cccn4)n3)CC2)cc1,-2.59%,5.41%,-5.76%,-7.06%,4.3%,,2.08%,19.2%,14.3%,8.91%,13.4%,-2.69%,,,< 4,< 4
